In PubChem BioAssay (EPA / NIEHS):
A structure can be active in one record and inactive in another. Calls of active or inactive are those of the source. The calls were made as follows: active = hit-call score of the fitted dose curve at least 0.9, where 1 is the maximum; inactive = score below 0.9.

Key:
[1] = read-out: Human Leukocyte Antigen - DR isotype (HLADR), HLA-DRA (gene 3122); test: BSK_BE3C_HLADR: BioMAP Diversity Plus: BE3C Assay for Human Leukocyte Antigen - DR isotype (HLADR) Biomarker Activity (AID 2283032); conditions: primary human bronchial epithelial cells; actives raise or lower the signal
Outline: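 Signal came from an ELISA for HLA-DR in human bronchial epithelial primary cells harvested 24 h after treatment; gain- and loss-of-signal fitting used DMSO controls as reference.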

[2] = read-out: Vascular cell adhesion molecule 1 (VCAM1), VCAM1 (gene 7412); test: BSK_4H_VCAM1: BioMAP Diversity Plus: 4H Assay for Vascular cell adhesion molecule 1 (VCAM1) Biomarker Activity (AID 2283033); conditions: primary human endothelial cells (HUVEC); actives raise or lower the signal
Outline: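 Endpoint derived from bidirectional fitting against DMSO controls of VCAM-1 ELISA signal in umbilical vein endothelial cells sampled at 24 h following treatment.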

[3] = read-out: Interferon-gamma inducible Protein 10 (IP10), CXCL10 (gene 3627); test: BSK_BE3C_IP10: BioMAP Diversity Plus: BE3C Assay for Interferon-gamma inducible Protein 10 (IP10) Biomarker Activity (AID 2283034); conditions: primary human bronchial epithelial cells; actives raise or lower the signal
Outline: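 Using primary human bronchial epithelial cultures, the assay captures IP-10 by ELISA one day (24 h) after exposure. Parallel SRB staining of total protein flags overt cytotoxicity. Fits run bidirectionally relative to DMSO.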

[4] = read-out: Monokine induced gamma interferon (MIG), CXCL9 (gene 4283); test: BSK_BE3C_MIG: BioMAP Diversity Plus: BE3C Assay for Monokine induced gamma interferon (MIG) Biomarker Activity (AID 2283035); conditions: primary human bronchial epithelial cells; actives raise or lower the signal
Outline: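 ELISA read-out of MIG in human lung bronchial epithelial primary cultures, 24 h post-dosing. Bidirectional curve fit vs DMSO baseline.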

[5] = read-out: Plasminogen activator inhibitor-1 (PAI1), SERPINE1 (gene 5054); test: BSK_BE3C_PAI1: BioMAP Diversity Plus: BE3C Assay for Plasminogen activator inhibitor-1 (PAI1) Biomarker Activity (AID 2283037); conditions: primary human bronchial epithelial cells; actives raise or lower the signal
Outline: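 PAI-1 biomarker levels in treated human bronchial epithelial cells are determined by ELISA at 24 h. Both increases and decreases relative to DMSO are fitted.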

[6] = read-out: Urokinase-type plasminogen activator receptor (uPAR), PLAUR (gene 5329); test: BSK_BE3C_uPAR: BioMAP Diversity Plus: BE3C Assay for Urokinase-type plasminogen activator receptor (uPAR) Biomarker Activity (AID 2283039); conditions: primary human bronchial epithelial cells; actives raise or lower the signal
Outline: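 A uPAR ELISA serves as the readout, taken 24 h after treating primary human bronchial epithelial cells. Responses in either direction are fitted against DMSO, which defines baseline activity.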

[7] = read-out: Interleukin-6 (IL6), IL6 (gene 3569); test: BSK_CASM3C_IL6: BioMAP Diversity Plus: CASM3C Assay for Interleukin-6 (IL6) Biomarker Activity for (AID 2283040); conditions: primary human coronary artery smooth muscle cells; actives raise or lower the signal
[8] = read-out: Tissue plasminogen activator (tPA), PLAT (gene 5327); test: BSK_BE3C_tPA: BioMAP Diversity Plus: BE3C Assay for Tissue plasminogen activator (tPA) Biomarker Activity (AID 2283041); conditions: primary human bronchial epithelial cells; actives raise or lower the signal
Outline: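 Bidirectional curve fitting relative to DMSO defined activity, with tPA detected by ELISA in chemically treated human bronchial epithelial primary cells at 24 hours.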

[9] = read-out: Interleukin-8 (IL8), CXCL8 (gene 3576); test: BSK_CASM3C_IL8: BioMAP Diversity Plus: CASM3C Assay for Interleukin-8 (IL8) Biomarker Activity (AID 2283042); conditions: primary human coronary artery smooth muscle cells; actives raise or lower the signal;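 also: IL-8 protein level quantified by ELISA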
[10] = read-out: Human Leukocyte Antigen - DR isotype (HLADR), HLA-DRA (gene 3122); test: BSK_CASM3C_HLADR: BioMAP Diversity Plus: CASM3C Assay for Human Leukocyte Antigen - DR isotype (HLADR) Biomarker Activity (AID 2283043); conditions: primary human coronary artery smooth muscle cells; actives raise or lower the signal;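 also: cell-surface HLA-DR protein level quantified by ELISA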
[11] = read-out: Macrophage colony-stimulating factor (MCSF), CSF1 (gene 1435); test: BSK_CASM3C_MCSF: BioMAP Diversity Plus: CASM3C Assay for Macrophage colony-stimulating factor (MCSF) Biomarker Activity (AID 2283044); conditions: primary human coronary artery smooth muscle cells; actives raise or lower the signal;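 also: M-CSF protein amount quantified by ELISA after 24 h exposure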
[12] = read-out: Low-density lipoprotein receptor (LDLR), LDLR (gene 3949); test: BSK_CASM3C_LDLR: BioMAP Diversity Plus: CASM3C Assay for Low-density lipoprotein receptor (LDLR) Biomarker Activity (AID 2283045); conditions: primary human coronary artery smooth muscle cells; actives raise or lower the signal;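 also: LDLR protein level on the cell surface quantified by ELISA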
[13] = read-out: Monocyte Chemoattractant Protein-1 (MCP1), CCL2 (gene 6347); test: BSK_CASM3C_MCP1: BioMAP Diversity Plus: CASM3C Assay for Monocyte Chemoattractant Protein-1 (MCP1) Biomarker Activity (AID 2283046); conditions: primary human coronary artery smooth muscle cells; actives raise or lower the signal;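 also: MCP-1 level quantified by ELISA 24 h after dosing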
[14] = BSK_CASM3C_Proliferation: Cell Proliferation Assessment in the BioMAP Diversity Plus: CASM3C Assay (AID 2283047); conditions: primary human coronary artery smooth muscle cells;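 also: sulforhodamine B total protein stain as relative cell number at 560 nm; sub-confluent cells exposed 48 h before staining; fitted both ways against DMSO so gain or loss of cell number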
[15] = read-out: Monokine induced gamma interferon (MIG), CXCL9 (gene 4283); test: BSK_CASM3C_MIG: BioMAP Diversity Plus: CASM3C Assay for Monokine induced gamma interferon (MIG) Biomarker Activity (AID 2283048); conditions: primary human coronary artery smooth muscle cells; actives raise or lower the signal;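 also: MIG protein level measured by ELISA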
[16] = read-out: serum amyloid A (SAA), SAA1 (gene 6288); test: BSK_CASM3C_SAA: BioMAP Diversity Plus: CASM3C Assay for serum amyloid A (SAA) Biomarker Activity (AID 2283049); conditions: primary human coronary artery smooth muscle cells; actives raise or lower the signal;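 also: SAA protein level quantified by ELISA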
[17] = BSK_CASM3C_SRB: Viability Assessment in the BioMAP Diversity Plus: CASM3C Assay (AID 2283050); conditions: primary human coronary artery smooth muscle cells;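 also: cells exposed to compound for 24 h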
[18] = read-out: Thrombomodulin, THBD (gene 7056); test: BSK_CASM3C_Thrombomodulin: BioMAP Diversity Plus: CASM3C Assay for Thrombomodulin Biomarker Activity (AID 2283051); conditions: primary human coronary artery smooth muscle cells; actives raise or lower the signal;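 also: thrombomodulin protein level measured by ELISA 24 h after dosing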
[19] = read-out: Transforming growth factor beta 1 (TGFb1), TGFB1 (gene 7040); test: BSK_BE3C_TGFb1: BioMAP Diversity Plus: BE3C Assay for Transforming growth factor beta 1 (TGFb1) Biomarker Activity (AID 2283036); conditions: primary human bronchial epithelial cells; actives raise or lower the signal
Outline: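 In this human primary bronchial epithelial system, an ELISA quantified TGF-b1 one day after dosing. Endpoint changes in either direction were fitted relative to DMSO.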

[20] = read-out: urokinase plasminogen activator (uPA), PLAU (gene 5328); test: BSK_BE3C_uPA: BioMAP Diversity Plus: BE3C Assay for urokinase plasminogen activator (uPA) Biomarker Activity (AID 2283038); conditions: primary human bronchial epithelial cells; actives raise or lower the signal;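 also: uPA protein level quantified by ELISA in cell cultures; uPA read one day after compound addition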
Outline: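 Primary human bronchial epithelial cells, uPA measured by ELISA 24 h after dosing. Bidirectional change relative to DMSO; cytotoxicity checked in parallel cultures by sulforhodamine B total-protein staining.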

Measured: AC50

C=CC(C)(O)CCC=C(C)C (stereo not drawn)
inactive: [1] | [2] | [3] | [4] | [5] | [6] | [7] | [8] | [9] | [10] | [11] | [12] | [13] | [14] | [15] | [16] | [17] | [18]
active: [14] 4.81 µM

CC(=O)C1(C)CC2=C(CCCC2(C)C)CC1C (stereo not drawn)
inactive: [9] | [12] | [18]
active: [1] 13.8 µM | [2] 9.63 µM | [3] 25.6 µM | [4] 34.9 µM | [19] 12.8 µM | [5] 20 µM | [6] 20 µM | [7] 14 µM | [8] 12.7 µM | [11] 10.3 µM | [13] 20 µM | [14] 13.2 µM | [15] 27.6 µM | [16] 11.9 µM | [17] 12.4 µM

C1=CC2C3C=CC(C3)C2C1 (stereo not drawn)
not listed: [20]
inactive: all other assays above

CC(C)(N=C=O)c1cccc(C(C)(C)N=C=O)c1
not listed: [20]
inactive: all other assays above

CCCCCCC(CO)CCCC (stereo not drawn)
not listed: [19]
inactive: all other assays above

C=C(C)C(=O)OCC(CC)(COC(=O)C(=C)C)COC(=O)C(=C)C
active: [2] 19.7 µM | [13] 4.8 µM
not listed: [20]
inactive: all other assays above
